From PubChem BioAssay (NCI)
About 79,000 compounds went through this panel and 15% of them were active in at least one assay; those are over-represented in the sample as a whole. The source made the active and inactive calls. No stated cut-off is given here; in the data, active means growth inhibition above about 70%; inactive means the rest.

What was measured:
[1] = NCI Yeast Anticancer Drug Screen. Data for the wt1 strain (AID 149);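 further: 0% = growth of vehicle-treated wt1 cultures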; conditions: S. cerevisiae wt1 strain (SPY 50644) growth inhibition, hits give high values
Method in brief: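 wt1 strain grown with compound or vehicle; inhibition taken from the growth difference.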

[2] = NCI Yeast Anticancer Drug Screen. Data for the rad50EPP+ strain (AID 151);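 further: 0% = growth of vehicle-treated control cultures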; conditions: S. cerevisiae rad50 mutant strain, hits give high values
Method in brief: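 Measured: growth inhibition of rad50EPP+ yeast. Reference: vehicle-treated controls. Screen uses strains with defined genetic alterations in DNA damage repair or cell cycle control.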

[3] = NCI Yeast Anticancer Drug Screen. Data for the mgt1 strain (AID 153); conditions: S. cerevisiae mgt1 mutant growth inhibition, hits give high values
Method in brief: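 Compounds were applied to mgt1 mutant yeast, and growth was then compared against vehicle-treated control cultures to give percent inhibition.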

[4] = NCI Yeast Anticancer Drug Screen. Data for the rad50 strain (AID 155);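 further: 0% = growth of vehicle-only cultures of the same strain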; conditions: S. cerevisiae rad50 strain growth inhibition, hits give high values
Method in brief: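 DNA repair mutant yeast, compound exposure, growth read-out; inhibition is taken relative to vehicle.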

[5] = NCI Yeast Anticancer Drug Screen. Data for the mec2-1 strain (AID 157); conditions: S. cerevisiae mec2-1 strain, hits give high values
Method in brief: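 Compounds were applied to mec2-1 yeast cells. Their growth was then compared with that of vehicle-treated cultures to give growth inhibition.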

[6] = NCI Yeast Anticancer Drug Screen. Data for the rad14 strain (AID 159);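 further: 0% = growth of vehicle-treated control cultures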; conditions: S. cerevisiae rad14 strain growth inhibition, hits give high values
Method in brief: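 DNA repair-defective yeast, compound-exposed; % growth inhibition derived by comparison with vehicle-treated controls.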

[7] = NCI Yeast Anticancer Drug Screen. Data for the sgs1 mgt1 strain (AID 161);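 further: 0% = growth of cultures given vehicle only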; conditions: S. cerevisiae sgs1 mgt1 strain, hits give high values
Method in brief: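 This yeast growth screen uses a strain with defined DNA-repair lesions; compound-treated growth is compared with vehicle-treated growth.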

[8] = NCI Yeast Anticancer Drug Screen. Data for the CLN2oe strain (AID 163);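 further: 0% = growth of vehicle-only control cultures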; conditions: S. cerevisiae CLN2oe strain, hits give high values
Method in brief: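 Cells of an engineered yeast line with disturbed cell-cycle regulation are treated with compound. Inhibition of growth is then calculated relative to the vehicle-treated reference.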

[9] = NCI Yeast Anticancer Drug Screen. Data for the cln2 rad14 strain (AID 165);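 further: 0% = growth equal to vehicle treated cultures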; conditions: S. cerevisiae cln2 rad14 strain, hits give high values
Method in brief: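 Strain: cln2 rad14 yeast, altered in cell cycle control and DNA damage repair. Read-out: growth inhibition vs vehicle.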

[10] = NCI Yeast Anticancer Drug Screen. Data for the bub3 strain (AID 167); conditions: S. cerevisiae bub3 mutant strain, hits give high values
Method in brief: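 In this screen, a yeast mutant lacking normal mitotic checkpoint function is challenged with compound. Relative growth versus vehicle gives the inhibition value.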

[11] = NCI Yeast Anticancer Drug Screen. Data for the wt2 strain (AID 169);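 further: 0% = growth of vehicle-treated yeast cultures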; conditions: S. cerevisiae wt2 strain growth inhibition, hits give high values
Method in brief: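 Growth of compound-treated yeast is measured and expressed as inhibition relative to vehicle-only controls.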

[12] = NCI Yeast Anticancer Drug Screen. Data for the mlh1 strain (AID 171);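 further: 0% = growth of vehicle-treated control cultures of the same strain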; conditions: S. cerevisiae mlh1 strain growth inhibition, hits give high values
Method in brief: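 Test agents were incubated with yeast bearing a defined DNA damage repair or cell cycle control alteration; values are growth inhibition normalised to vehicle-treated cultures.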

[13] = NCI Yeast Anticancer Drug Screen. Data for the sgs1 strain (AID 173);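 further: 0% = growth of vehicle-only control cultures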; conditions: S. cerevisiae sgs1 mutant, hits give high values
Method in brief: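 Strain with an altered DNA repair or cell cycle pathway exposed to compound. Growth then measured. Value = inhibition versus vehicle control.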

[14] = NCI Yeast Anticancer Drug Screen. Data for the mlh1 rad18 strain (AID 175); conditions: S. cerevisiae mlh1 rad18 strain growth inhibition, hits give high values
Method in brief: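 A repair-deficient yeast strain is exposed to test compound, and growth is scored relative to vehicle-treated controls.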

[15] = NCI Yeast Anticancer Drug Screen. Data for the rad18 strain (AID 177); conditions: S. cerevisiae rad18 mutant growth inhibition, hits give high values
Method in brief: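 DNA-repair-defective yeast; compound treatment; growth inhibition scored against vehicle.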

[16] = at 5.0 µM (retest, dose inferred, filed as 0.5)
[17] = at 50.0 µM (retest, dose inferred, filed as 5.0)

Measured: growth inhibition

Cc1cc(=O)oc2c(C)c3occc(=O)c3cc12
active: [4]; at 50.0 µM 94.3% | [4]; at 100.0 µM 84% | [7]; at 50.0 µM 74.4% | [10]; at 50.0 µM 78%
inactive: [1]; at 1.2 µM 4% | [1]; at 3.7 µM -2% | [1]; at 11.0 µM 0% | [1]; at 33.0 µM 5% | [1]; at 100.0 µM 23% | [2]; at 1.2 µM -1% | [2]; at 3.7 µM -1% | [2]; at 11.0 µM 4% | [2]; at 33.0 µM 29% | [2]; at 100.0 µM 67% | [3]; at 1.2 µM -5% | [3]; at 3.7 µM 3% | [3]; at 11.0 µM -11% | [3]; at 33.0 µM -10% | [3]; at 100.0 µM 44% | [4]; at 1.2 µM -1% | [4]; at 3.7 µM 2% | [4]; [16] 24% | [4]; at 11.0 µM 18% | [4]; at 33.0 µM 59% | [4]; [17] 67% | [5]; at 1.2 µM -2% | [5]; at 3.7 µM 0% | [5]; [16] -6% | [5]; at 11.0 µM 4% | [5]; at 33.0 µM 14% | [5]; [17] 21% | [5]; at 50.0 µM 67.2% | [5]; at 100.0 µM 40% | [6]; at 1.2 µM 2% | [6]; at 3.7 µM 2% | [6]; at 11.0 µM 1% | [6]; at 33.0 µM 9% | [6]; at 100.0 µM 28% | [7]; [16] -10% | [7]; [17] 8% | [8]; at 1.2 µM -2% | [8]; at 3.7 µM -1% | [8]; at 11.0 µM 9% | [8]; at 33.0 µM 6% | [8]; at 100.0 µM 29% | [9]; [16] -17% | [9]; [17] 15% | [9]; at 50.0 µM 43.8% | [10]; at 1.2 µM -1% | [10]; at 3.7 µM -1% | [10]; [16] 12% | [10]; at 11.0 µM 3% | [10]; at 33.0 µM 5% | [10]; [17] 19% | [10]; at 100.0 µM 15% | [11]; at 1.2 µM -1% | [11]; at 3.7 µM -2% | [11]; at 11.0 µM 1% | [11]; at 33.0 µM 10% | [11]; at 100.0 µM 32% | [12]; at 1.2 µM -1% | [12]; at 3.7 µM 4% | [12]; at 11.0 µM 2% | [12]; at 33.0 µM 11% | [12]; at 100.0 µM 48% | [13]; at 1.2 µM 0% | [13]; at 3.7 µM -2% | [13]; at 11.0 µM 0% | [13]; at 33.0 µM 6% | [13]; at 100.0 µM 34% | [14]; [16] 11% | [14]; [17] 21% | [14]; at 50.0 µM 63.1% | [15]; at 1.2 µM -1% | [15]; at 3.7 µM -4% | [15]; at 11.0 µM -2% | [15]; at 33.0 µM 7% | [15]; at 100.0 µM 40%

Cc1csc(=S)n1OC(=O)NC1CCCCC1
inactive: [1]; at 1.2 µM -5% | [2]; at 1.2 µM -23% | [3]; at 1.2 µM 18% | [4]; at 1.2 µM -2% | [5]; at 1.2 µM -11% | [5]; [16] -3% | [6]; at 1.2 µM -8% | [7]; [16] 32% | [8]; at 1.2 µM -6% | [10]; at 1.2 µM 3% | [11]; at 1.2 µM -23% | [12]; at 1.2 µM 8% | [13]; at 1.2 µM -42% | [15]; at 1.2 µM -11%
active: [1]; at 3.7 µM 97% | [1]; at 11.0 µM 99% | [1]; at 33.0 µM 100% | [1]; at 100.0 µM 99% | [2]; at 3.7 µM 99% | [2]; at 11.0 µM 99% | [2]; at 33.0 µM 99% | [2]; at 100.0 µM 99% | [3]; at 3.7 µM 99% | [3]; at 11.0 µM 100% | [3]; at 33.0 µM 100% | [3]; at 100.0 µM 99% | [4]; at 3.7 µM 98% | [4]; [16] 94% | [4]; at 11.0 µM 99% | [4]; at 33.0 µM 98% | [4]; [17] 98% | [4]; at 50.0 µM 92.5% | [4]; at 100.0 µM 98% | [5]; at 3.7 µM 93% | [5]; at 11.0 µM 99% | [5]; at 33.0 µM 93% | [5]; [17] 99% | [5]; at 50.0 µM 94.2% | [5]; at 100.0 µM 95% | [6]; at 3.7 µM 96% | [6]; at 11.0 µM 99% | [6]; at 33.0 µM 99% | [6]; at 100.0 µM 98% | [7]; [17] 96% | [7]; at 50.0 µM 93.5% | [8]; at 3.7 µM 99% | [8]; at 11.0 µM 100% | [8]; at 33.0 µM 100% | [8]; at 100.0 µM 100% | [9]; [16] 83% | [9]; [17] 98% | [9]; at 50.0 µM 92.2% | [10]; at 3.7 µM 99% | [10]; [16] 99% | [10]; at 11.0 µM 99% | [10]; at 33.0 µM 100% | [10]; [17] 97% | [10]; at 50.0 µM 91.8% | [10]; at 100.0 µM 99% | [11]; at 3.7 µM 97% | [11]; at 11.0 µM 99% | [11]; at 33.0 µM 99% | [11]; at 100.0 µM 99% | [12]; at 3.7 µM 99% | [12]; at 11.0 µM 100% | [12]; at 33.0 µM 99% | [12]; at 100.0 µM 98% | [13]; at 3.7 µM 98% | [13]; at 11.0 µM 99% | [13]; at 33.0 µM 100% | [13]; at 100.0 µM 99% | [15]; at 3.7 µM 94% | [15]; at 11.0 µM 98% | [15]; at 33.0 µM 98% | [15]; at 100.0 µM 98%

CCCOC(=O)C(F)C(Br)C(=O)OCCC (stereo not drawn)
inactive: [1]; at 1.2 µM 42% | [2]; at 1.2 µM 33% | [2]; at 3.7 µM 28% | [3]; at 1.2 µM 54% | [4]; at 1.2 µM 58% | [4]; [16] 44% | [5]; [16] 67% | [6]; at 1.2 µM 21% | [6]; at 3.7 µM 67% | [7]; [16] 21% | [9]; [16] 11% | [10]; at 1.2 µM 38% | [10]; [16] 30% | [11]; at 1.2 µM 57% | [12]; at 1.2 µM 40% | [13]; at 1.2 µM 50%
active: [1]; at 3.7 µM 95% | [1]; at 11.0 µM 98% | [1]; at 33.0 µM 97% | [1]; at 100.0 µM 99% | [2]; at 11.0 µM 94% | [2]; at 33.0 µM 98% | [2]; at 100.0 µM 98% | [3]; at 3.7 µM 90% | [3]; at 11.0 µM 97% | [3]; at 33.0 µM 98% | [3]; at 100.0 µM 99% | [4]; at 3.7 µM 90% | [4]; at 11.0 µM 97% | [4]; at 33.0 µM 97% | [4]; [17] 98% | [4]; at 50.0 µM 89.8% | [4]; at 100.0 µM 99% | [5]; at 1.2 µM 71% | [5]; at 3.7 µM 97% | [5]; at 11.0 µM 97% | [5]; at 33.0 µM 98% | [5]; [17] 100% | [5]; at 50.0 µM 92% | [5]; at 100.0 µM 99% | [6]; at 11.0 µM 97% | [6]; at 33.0 µM 97% | [6]; at 100.0 µM 100% | [7]; [17] 98% | [7]; at 50.0 µM 91.9% | [9]; [17] 70% | [9]; at 50.0 µM 90.7% | [10]; at 3.7 µM 82% | [10]; at 11.0 µM 93% | [10]; at 33.0 µM 96% | [10]; [17] 99% | [10]; at 50.0 µM 90.5% | [10]; at 100.0 µM 96% | [11]; at 3.7 µM 98% | [11]; at 11.0 µM 98% | [11]; at 33.0 µM 98% | [11]; at 100.0 µM 100% | [12]; at 3.7 µM 92% | [12]; at 11.0 µM 98% | [12]; at 33.0 µM 97% | [12]; at 100.0 µM 99% | [13]; at 3.7 µM 96% | [13]; at 11.0 µM 98% | [13]; at 33.0 µM 97% | [13]; at 100.0 µM 99%
